According to PubChem BioAssay (NCI):
Several values for one entry are separate records, joined by “and”; a condition that tells them apart may be missing. Identical values can stand only once. The panel holds about 83,000 compounds, 20% with a hit somewhere; the sample as a whole holds those more often.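 Growth was measured after 48 h exposure to one concentration of compound in 96-well plates. Values under 10 count as active.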 Activity calls are given as the source filed them.

Key:
Test in all cases: NCI-60 one-dose screen, 48 h (100 = growth as untreated, 0 = no growth, -100 = all killed)
Settings in all cases: 10 µM unless noted
DU-145 prostate = test system: DU-145 prostate
K-562 leukemia = test system: K-562 leukemia
MALME-3M melanoma = test system: MALME-3M melanoma
MDA-MB-231 breast = test system: MDA-MB-231 breast
RXF 393 renal = test system: RXF 393 renal
SF-268 CNS = test system: SF-268 CNS
SF-295 CNS = test system: SF-295 CNS
SF-539 CNS = test system: SF-539 CNS
UACC-257 melanoma = test system: UACC-257 melanoma
M14 melanoma = test system: M14 melanoma

Measured: growth

CCOP(=O)(NC)OCC
inactive: DU-145 prostate 112% | K-562 leukemia 120% | MALME-3M melanoma 121% | MDA-MB-231 breast 104% | RXF 393 renal 118% | SF-268 CNS 98.7% | SF-295 CNS 129% | SF-539 CNS 101% | UACC-257 melanoma 121% | M14 melanoma 94.8%

COc1cc2c(c(OC)c1OC)-c1ccc(O)cc1[C@@H](NC(C)=O)CC2
active: DU-145 prostate -21.6% and -35.8% | K-562 leukemia 3.22% | MDA-MB-231 breast 9.66% and -7.09% | SF-295 CNS -13.7% and -23.2% | SF-539 CNS 2.98% and -2.84%
inactive: MALME-3M melanoma 26.4% | RXF 393 renal 26.3% and 40.5% | SF-268 CNS 19.5% and 21% | UACC-257 melanoma 54.1% and 48.7% | M14 melanoma 11.5% and 16.8%

Cc1cc2c(cc1-c1ccnc(/C=C/C(=O)O)c1)C(C)(C)CCC2(C)C
inactive: DU-145 prostate 105% | K-562 leukemia 85.5% | MALME-3M melanoma 64.8% | MDA-MB-231 breast 75.5% | RXF 393 renal 79.4% | SF-268 CNS 86.6% | SF-295 CNS 88.6% | SF-539 CNS 78.2% | UACC-257 melanoma 87.4% | M14 melanoma 78.2%

O=C(Cc1ccccc1)c1ccccc1
inactive: DU-145 prostate 105% | K-562 leukemia 104% | MALME-3M melanoma 98.7% | MDA-MB-231 breast 110% | RXF 393 renal 103% | SF-268 CNS 103% | SF-295 CNS 112% | SF-539 CNS 98.8% | UACC-257 melanoma 98% | M14 melanoma 107%

CC[C@H](C)[C@H]1O[C@]2(C=C[C@@H]1C)C[C@@H]1C[C@@H](C/C=C(\C)[C@@H](O[C@H]3C[C@H](OC)[C@@H](O[C@H]4C[C@H](OC)[C@@H](NC)[C@H](C)O4)[C@H](C)O3)[C@@H](C)/C=C/C=C3\CO[C@@H]4[C@H](O)C(C)=C[C@@H](C(=O)O1)[C@]34O)O2
active: DU-145 prostate -85.2% | K-562 leukemia -41.4% | MALME-3M melanoma -67.2% | MDA-MB-231 breast -71.9% | RXF 393 renal -88.4% | SF-268 CNS -56% | SF-295 CNS -65.6% | SF-539 CNS -79.7% | UACC-257 melanoma -56.7% | M14 melanoma -68.6%

N#CCN(CC#N)[N+](=O)[O-]
inactive: DU-145 prostate 107% | K-562 leukemia 105% | MALME-3M melanoma 111% | MDA-MB-231 breast 103% | RXF 393 renal 106% | SF-268 CNS 102% | SF-295 CNS 110% | SF-539 CNS 102% | UACC-257 melanoma 113% | M14 melanoma 97%

CN(C)c1ccc(C=C2C(=O)NC(=O)NC2=O)cc1
inactive: DU-145 prostate 102% | K-562 leukemia 109% | MALME-3M melanoma 96.4% | MDA-MB-231 breast 88.2% | RXF 393 renal 94% | SF-268 CNS 93.5% | SF-295 CNS 95.5% | SF-539 CNS 96.7% | M14 melanoma 86.5%
active: UACC-257 melanoma -19.7%

O=C1C=C(N2CC2)c2ccccc2C1=O
inactive: DU-145 prostate 12.1% | MALME-3M melanoma 106% | MDA-MB-231 breast 88.8% | RXF 393 renal 85.9% | SF-268 CNS 51.6% | SF-295 CNS 23.6% | SF-539 CNS 63.3% | UACC-257 melanoma 83.1% | M14 melanoma 63.6%
active: K-562 leukemia 9.26%

CCC1(CCSC#N)C(=O)NC(=O)NC1=O
inactive: DU-145 prostate 106% | K-562 leukemia 86.5% | MALME-3M melanoma 86.2% | MDA-MB-231 breast 106% | RXF 393 renal 117% | SF-268 CNS 97.2% | SF-295 CNS 100% | SF-539 CNS 94.9% | UACC-257 melanoma 98.9% | M14 melanoma 94.6%

CCCN1C(=O)NC(=O)C(CC)(N2C(=O)c3c(F)c(F)c(F)c(F)c3C2=O)C1=O (stereo not given)
active: DU-145 prostate -98.9% | K-562 leukemia -81.7% | MALME-3M melanoma -71.1% | MDA-MB-231 breast -78.7% | RXF 393 renal -95.1% | SF-268 CNS -82.5% | SF-295 CNS -68.6% | SF-539 CNS -96.7% | UACC-257 melanoma -83.3% | M14 melanoma -64.7%

CC[C@H](C)[C@H](NC(=O)[C@H]1CCCCN1C)C(=O)N(C)[C@H](C[C@@H](OC(C)=O)c1cccc(C(=O)N[C@@H](Cc2ccccc2)C[C@H](C)C(=O)OC)n1)C(C)C
active: DU-145 prostate 2.8% | K-562 leukemia 5.5% | MDA-MB-231 breast 2.42% | SF-295 CNS 2.21% | SF-539 CNS -14% | M14 melanoma -8.11%
inactive: MALME-3M melanoma 66.7% | RXF 393 renal 13.1% | SF-268 CNS 13.9% | UACC-257 melanoma 47.6%

COc1cc2c(cc1OC)[C@@H]1C(=O)c3ccc4c(c3O[C@@H]1CO2)C[C@H](C(C)C)O4
inactive: DU-145 prostate 85.5% | K-562 leukemia 19.9% | MALME-3M melanoma 56.5% | MDA-MB-231 breast 78.3% | RXF 393 renal 102% | SF-268 CNS 79.7% | SF-295 CNS 18.6% | SF-539 CNS 70.7% | UACC-257 melanoma 58% | M14 melanoma 75.4%

C[C@]12CC[C@H](O)C[C@@H]1CC[C@@H]1[C@@H]2CC[C@]2(C)OC(=O)CC[C@@H]12
inactive: DU-145 prostate 107% | K-562 leukemia 118% | MALME-3M melanoma 82.7% | MDA-MB-231 breast 91.1% | RXF 393 renal 117% | SF-268 CNS 98.7% | SF-295 CNS 93.9% | SF-539 CNS 95.9% | UACC-257 melanoma 73.7% | M14 melanoma 100%

Cn1cc(-c2csc(-c3cn(CCCCN4CCOCC4)c4ccc(F)cc34)n2)c2cccnc21
active: K-562 leukemia -49.7% | MALME-3M melanoma -60.3% | UACC-257 melanoma -45.1% | M14 melanoma -53.9%
inactive: DU-145 prostate 100% | MDA-MB-231 breast 35.2% | RXF 393 renal 16.3% | SF-268 CNS 63% | SF-295 CNS 50.8% | SF-539 CNS 69.7%

CN(C)c1ccc([N+](=O)[O-])c([N+](=O)[O-])c1
inactive: DU-145 prostate 103% and 113% | K-562 leukemia 113% and 104% | MALME-3M melanoma 100% | MDA-MB-231 breast 98.4% and 99.1% | RXF 393 renal 111% and 95.3% | SF-268 CNS 106% and 111% | SF-295 CNS 112% and 106% | SF-539 CNS 128% and 104% | UACC-257 melanoma 95.7% and 88.2% | M14 melanoma 99.4% and 93.7%

C[Se]/C=C1/C(=O)N(c2c(Cl)cccc2Cl)c2ccccc21
active: SF-268 CNS 8.58% | SF-539 CNS 0.963% | UACC-257 melanoma -4.62%
inactive: DU-145 prostate 43.9% | K-562 leukemia 20.3% | MALME-3M melanoma 37.4% | MDA-MB-231 breast 31.1% | RXF 393 renal 19.4% | SF-295 CNS 38% | M14 melanoma 20.4%

O=Cc1cn(Cc2ccccc2)c2ccccc12
inactive: DU-145 prostate 108% | K-562 leukemia 53.3% | MALME-3M melanoma 127% | MDA-MB-231 breast 92.7% | RXF 393 renal 67.6% | SF-268 CNS 104% | SF-295 CNS 99.5% | SF-539 CNS 95.1% | UACC-257 melanoma 37.8% | M14 melanoma 117%

Oc1ccc(O)c(Cl)c1
inactive: DU-145 prostate 103% | K-562 leukemia 89.1% and 94.8% | MALME-3M melanoma 106% and 103% | MDA-MB-231 breast 67.3% and 101% | RXF 393 renal 93% and 113% | SF-268 CNS 96% and 100% | SF-295 CNS 103% and 118% | SF-539 CNS 84.4% and 102% | UACC-257 melanoma 88.1% and 102% | M14 melanoma 95.7% and 104%

C[C@@]12CCCc3coc(c31)C(=O)c1cc3c(cc12)C(=O)C1=C(NCCS1(=O)=O)C3=O
active: DU-145 prostate -91.8% | K-562 leukemia -38.6% | MALME-3M melanoma -98.2% | MDA-MB-231 breast -23.7% | RXF 393 renal 6.73% | SF-268 CNS -1.36% | SF-295 CNS 2.57% | SF-539 CNS -63.4% | UACC-257 melanoma -94.2% | M14 melanoma -80.9%

S=P(SP(=S)(c1ccccc1)c1ccccc1)(c1ccccc1)c1ccccc1
inactive: DU-145 prostate 106% | K-562 leukemia 97% | MALME-3M melanoma 96.5% | MDA-MB-231 breast 94.1% | RXF 393 renal 97.1% | SF-268 CNS 95.8% | SF-295 CNS 92.5% | SF-539 CNS 103% | UACC-257 melanoma 104% | M14 melanoma 101%

O=[P+](O)c1cccnc1
inactive: DU-145 prostate 114% | K-562 leukemia 99.1% | MALME-3M melanoma 106% | MDA-MB-231 breast 107% | RXF 393 renal 114% | SF-268 CNS 98.2% | SF-295 CNS 103% | SF-539 CNS 105% | UACC-257 melanoma 104% | M14 melanoma 106%

O=C(O)C1C(C(=O)O)C2(Cl)C(Cl)=C(Cl)C1(Cl)C2(Cl)Cl (stereo not given)
inactive: DU-145 prostate 107% and 120% | K-562 leukemia 113% and 115% | MALME-3M melanoma 104% and 102% | MDA-MB-231 breast 111% and 102% | RXF 393 renal 103% and 130% | SF-268 CNS 105% and 106% | SF-295 CNS 101% and 113% | SF-539 CNS 88.5% | UACC-257 melanoma 102% and 104% | M14 melanoma 102% and 109%

CO/N=C1\CC[C@]2(C)[C@H]3CC[C@]4(C)C(=O)CC[C@H]4[C@@H]3C[C@@H]3SC(N)=N[C@@]32C1
inactive: DU-145 prostate 87.9% | K-562 leukemia 70.7% | MALME-3M melanoma 94% | MDA-MB-231 breast 101% | RXF 393 renal 104% | SF-268 CNS 93.5% | SF-295 CNS 99.1% | SF-539 CNS 100% | UACC-257 melanoma 101% | M14 melanoma 86%
